Consider 4 compounds from PubChem BioAssay (NCI).

Compounds without any hit were thinned out: in the full panel of roughly 83,000, 20% have a hit.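 Step 1: grow cells in 96-well plates. Step 2: add test compound at a single concentration. Step 3: incubate 48 h. Step 4: record percent growth.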 Values without a mark were called inactive. Active and inactive are the calls of the source. How the source made its calls: active means growth percent below 10; inactive means the rest.

Some test systems named below: HT29 colon; SNB-75 CNS; SNB-19 CNS; U251 CNS; PC-3 prostate; UACC-62 melanoma; LOX IMVI melanoma; SK-MEL-28 melanoma; SK-MEL-2 melanoma; SN12C renal; UO-31 renal; TK-10 renal; ACHN renal; CAKI-1 renal; A498 renal; CCRF-CEM leukemia; MOLT-4 leukemia; SR leukemia; SK-MEL-5 melanoma; EKVX NSCLC.
Assay in all cases: NCI-60 one-dose screen, 48 h (100 = growth as untreated, 0 = no growth, -100 = all killed)
Holding throughout (conditions): 10 µM

Consider `COc1ccc(-c2nc(-c3nc4ccc(Cl)cc4[nH]3)c3ccccn23)cc1`, for which the growth with HT29 colon is 34.7%; in the assay on SNB-75 CNS, -89.4% (active); with SNB-19 CNS, 20.3%; with U251 CNS, 7.5% (active); with PC-3 prostate, 55.9%; in the assay with UACC-62 melanoma, 82.5%. For the same compound, the growth with LOX IMVI melanoma is 30.4%; in the assay with SK-MEL-28 melanoma, 12%; with SK-MEL-2 melanoma it was 41%; with SN12C renal, 52.7%; in the assay with UO-31 renal, -24.8% (active); with TK-10 renal, -12.1% (active). For the same compound, the growth with ACHN renal was 0.296% (active); with CAKI-1 renal it was -13% (active); in the assay on A498 renal, -3.43% (active); with CCRF-CEM leukemia, 82.7%; in the assay on MOLT-4 leukemia, 74.4%; with SR leukemia, 40.3%.

On to `COc1ccc(N=C2C(=Nc3ccc(OC)cc3)N(c3ccc(N(C)C)cc3)C(=S)N2c2ccc(OC)cc2)cc1`, for which the growth is 84% in the assay on HT29 colon; 8.69% (active) in the assay with SNB-75 CNS; 75.1% with SNB-19 CNS; 49.3% with U251 CNS; 52.5% in the assay on PC-3 prostate; 84.8% with SK-MEL-5 melanoma. In addition, the growth in the assay with UACC-62 melanoma is 98.2%; in the assay on LOX IMVI melanoma it was 86.3%; in the assay on SK-MEL-2 melanoma, 90.7%; in the assay with EKVX NSCLC it was 90.1%; with SN12C renal, 106%; in the assay on UO-31 renal it was 16.3%. Moreover, the growth in the assay on TK-10 renal was 95.1%; with ACHN renal, 81.6%; in the assay with A498 renal it was 71.1%; in the assay on CCRF-CEM leukemia, 52%; in the assay with MOLT-4 leukemia, 10.8%; in the assay with SR leukemia, 46.3%.

In the case of `CCN(CCCCCCN1CC(=O)N(CCCCCCN(CC)Cc2ccccc2OC)CC1=O)Cc1ccccc1OC`, the growth with HT29 colon was 20%; in the assay on SNB-75 CNS, 76.6%; in the assay on SNB-19 CNS, 94.8%; in the assay with U251 CNS, 88.8%; with PC-3 prostate, 77.1%; in the assay with SK-MEL-5 melanoma it was 90.9%. Moreover, the growth was 104% in the assay with UACC-62 melanoma; 85.8% with LOX IMVI melanoma; 63.4% in the assay with SK-MEL-2 melanoma; 72.9% in the assay on EKVX NSCLC; 93.9% with SN12C renal; 91.9% with UO-31 renal. Besides, the growth is 87.6% in the assay on TK-10 renal; 110% in the assay on ACHN renal; 90.3% in the assay on CAKI-1 renal; 42.7% with MOLT-4 leukemia; 39.3% in the assay on SR leukemia.

Turning to `CSCCCNC(=O)c1ccc2c(c1)/C(=C/c1[nH]c(C)cc1C)C(=O)N2`, the growth with HT29 colon was 31.2%; with SNB-75 CNS it was -1.79% (active); with SNB-19 CNS it was 60.7%; in the assay on U251 CNS, 43.6%; with PC-3 prostate, 11.4%; in the assay on UACC-62 melanoma, 15.6%. Besides, the growth with LOX IMVI melanoma was 32.5%; with SK-MEL-28 melanoma, 17.6%; in the assay with SK-MEL-2 melanoma, -27.6% (active); with SN12C renal it was 22%; with UO-31 renal it was 9.33% (active); in the assay with TK-10 renal, 29.4%. Besides, the growth in the assay with ACHN renal was 0.349% (active); with CAKI-1 renal, 9.54% (active); in the assay with A498 renal it was -25.9% (active); with CCRF-CEM leukemia, 52.2%; with MOLT-4 leukemia, 29.1%; in the assay with SR leukemia it was 10.7%.
